Pf growth 96h: P. falciparum growth inhibition at 96 hours. AID 504834. P. falciparum luciferase reporter growth, 96 h. Potency, µM (highest dose often 28.7 µM), inactives show top-dose activity change, negative = inhibition, usual class: inhibitors. 320,000 compounds, 6.9% hits; note: potency is the fitted concentration of half-maximal effect; % is set by controls: 0 for no effect and ±100 for the full control effect
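P. falciparum expressing integrated firefly luciferase, in erythrocytes at 2% hematocrit, 0.05% parasitemia, incubated with compounds 96 h at 37 C, 5% CO2. Growth inhibition read as loss of luminescence; two-generation exposure targets delayed-death apicoplast inhibitors.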
Pf growth 48h: P. falciparum growth inhibition at 48 hours (one generation); P. falciparum luciferase growth in erythrocytes, 48 h; Potency, µM (series often up to 28.7 µM), without a hit: top-dose activity change, negative = inhibition, usual class: inhibitors; 310,000 compounds, 5.9% hits; AID 504832; note: potency is the fitted concentration of half-maximal effect; % is set by controls: 0 for no effect and ±100 for the full control effect
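A one-generation exposure of luciferase-tagged malaria parasites in RPMI 1640/Albumax erythrocyte culture, 37 C and 5% CO2. Inhibition is inferred from decreased luminescence after adding detection reagent.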
SARS PLpro yeast: inhibitors of SARS-CoV papain-like protease in yeast; Potency, µM (series often up to 32.9 µM), for inactives: at the highest dose activity, positive = growth rescue, actives largely listed as activators; 330,000 compounds, 0.19% hits; S. cerevisiae expressing SARS-CoV PLpro, growth rescue; AID 485353; calls by dose curve; note: potency is the fitted concentration of half-maximal effect; 0% is about no effect; nearly all actives have a fitted effect of over 55% in size
AMA1 RON2 block: AMA1-RON2 (P. falciparum) interaction inhibition. AID 720542. Potency, µM (doses to about 58.2 µM), for the others: top-dose activity change, negative = inhibition, usual class: inhibitors. AlphaScreen AMA1-biotinylated RON2 peptide binding. 360,000 compounds, 0.2% hits;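 note: potency is the fitted concentration of half-maximal effect; 0% = vehicle wells and -100% = peptide control; nearly all actives have a fitted effect of over 45% in size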
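AMA1 (3D7) with his tag at 25 nM final met compounds first, then biotinylated RON2 peptide at 25 nM; detection used donor plus acceptor beads, 10 µg/mL apiece, read by AlphaScreen after 30 min at room temperature.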
Cycloheximide cs: counter-screen for Shiga toxin inhibitors: cycloheximide protein synthesis inhibition. cell reporter, cycloheximide protein synthesis inhibition counterscreen. max response, %. AID 2314. 300,000 compounds, 12% hits; in the data active = max response mostly above about 13%, no sharp cut-off; inactive = mostly below about 14%; note: read at 38.3 µM for the half of the compounds with a filed dose; 0% is about no effect
Shiga inhibitor: inhibitors of Shiga toxin in Vero cells. Vero cells, Shiga toxin protein synthesis inhibition reporter. inhibition, % at 38.7 µM. 290,000 compounds, 9.2% hits. AID 2315; in the data active = inhibition mostly above about 28%, no sharp cut-off; inactive = mostly below about 43%; note: 0% is about no effect
* = called active by the depositor. Shown are actives, neighbours in structure and some others; about 19% of the full set was active somewhere. Unless noted, calls come from the whole dose curve; as a rule, active = well fitted curve in the direction sought with a large enough effect; inconclusive = small, poorly fitted or top-dose-only effect, or another doubt; inactive = no such curve, though single readings can be large; an effect the other way counts as inactive or inconclusive.

O=C(NNC(=S)Nc1ccc(Br)cc1)c1cccnc1 was read as Pf growth 96h 43%, Pf growth 48h 43%, SARS PLpro yeast -2%, AMA1 RON2 block 53%, Cycloheximide cs 18* and Shiga inhibitor 37.
For COc1ccc(CCNC(=O)CN2C(=O)c3cccc4cccc(c34)C2=O)cc1OC the results were Pf growth 96h 10µM*, Pf growth 48h 12%, SARS PLpro yeast 0%, AMA1 RON2 block -2%, Cycloheximide cs -3 and Shiga inhibitor -3.
`CCc1ccc(N2CC(C(=O)Nc3ccc4c(c3)OCCO4)CC2=O)cc1` (stereo not drawn) gave Pf growth 96h 39%, Pf growth 48h 55%, SARS PLpro yeast 0%, AMA1 RON2 block -1%, Cycloheximide cs 31* and Shiga inhibitor 82*.
For CN(C)C(=O)c1ccc(NC(=O)c2cccc(S(=O)(=O)N3CCCCCC3)c2)cc1 the results were Pf growth 96h 5.2µM*, Pf growth 48h inconclusive, SARS PLpro yeast -12% and AMA1 RON2 block -3%.
`Cc1ccc(NC(=O)C2CCN(S(=O)(=O)c3cc([N+](=O)[O-])ccc3Cl)CC2)nc1` gave SARS PLpro yeast 0% and AMA1 RON2 block -15%.
Screening COC(=O)c1ccc(OC(C)C(=O)c2ccc(C)cc2)cc1 (stereo not drawn) returned Pf growth 96h inconclusive, Pf growth 48h -18%, SARS PLpro yeast 8%, AMA1 RON2 block 24%, Cycloheximide cs -1 and Shiga inhibitor 5.
CCc1nc2ccc(C(=O)Nc3ccc(NC(C)=O)cc3)cn2c1N(C)C(=O)Cc1ccccc1 was read as AMA1 RON2 block 49%.
Screening CCOC(=O)Cn1nc(NC(=O)c2ccc(C(=O)OC)cc2)cc1C returned Pf growth 96h 8%, Pf growth 48h 28%, SARS PLpro yeast inconclusive, AMA1 RON2 block 5%, Cycloheximide cs 19* and Shiga inhibitor 3.
`COC(CNS(=O)(=O)c1ccc(Cl)cc1)c1ccccc1` (stereo not drawn) gave Pf growth 96h 13µM*, Pf growth 48h -12%, SARS PLpro yeast 24%, AMA1 RON2 block -8%, Cycloheximide cs -2 and Shiga inhibitor -8.
Cn1c(CNC(=O)CCNC(=O)c2ccccc2F)cc(=O)n(C)c1=O was read as Pf growth 96h 26%, Pf growth 48h 18%, SARS PLpro yeast -6%, AMA1 RON2 block -2%, Cycloheximide cs -4 and Shiga inhibitor -3.
CC(C)(C)NC(=O)C(c1ccc(O)cc1)N(C(=O)CCC(=O)Nc1nccs1)c1ccc(F)cc1 (stereo not drawn) was read as Pf growth 96h 10µM*, Pf growth 48h inconclusive, SARS PLpro yeast -1%, AMA1 RON2 block -4%, Cycloheximide cs 1 and Shiga inhibitor -14.
Screening COc1ccc(NC2=CC(=O)N(C)C2=O)cc1 returned Pf growth 96h 72%, Pf growth 48h 87%, SARS PLpro yeast -6%, AMA1 RON2 block 13%, Cycloheximide cs 21 and Shiga inhibitor active.
Cc1c(/C(O)=C2/C(=O)C(=O)N(CCN3CCOCC3)C2c2ccccn2)cnn1-c1ccccc1 (stereo not drawn) was read as Pf growth 96h inconclusive, Pf growth 48h 110%, SARS PLpro yeast -2%, AMA1 RON2 block 6%, Cycloheximide cs 28* and Shiga inhibitor 50*.
CCS(=O)(=O)N1Cc2ccccc2CC1C(=O)N1CCN(c2cccc(C)c2C)CC1 (stereo not drawn) was read as Pf growth 96h inconclusive, Pf growth 48h inconclusive, SARS PLpro yeast -5%, AMA1 RON2 block -15%, Cycloheximide cs -2 and Shiga inhibitor 9.
For COc1ccc(OCc2cc(C(=O)N(C)Cc3cc(C)no3)no2)c(Cl)c1 the results were Pf growth 96h 20%, Pf growth 48h 123%, SARS PLpro yeast -2%, AMA1 RON2 block 0%, Cycloheximide cs 72* and Shiga inhibitor 99*.
Screening CC(=O)N1CCc2c(sc(NC(=O)Cc3ccccc3)c2C(N)=O)C1 returned Pf growth 96h inconclusive, Pf growth 48h 2%, SARS PLpro yeast -1%, AMA1 RON2 block -2%, Cycloheximide cs -2 and Shiga inhibitor -6.
Screening Cc1sc(NC(=O)CSC2=NCCS2)nc1-c1ccccc1 returned Pf growth 96h -58%, SARS PLpro yeast -3%, AMA1 RON2 block -21%, Cycloheximide cs -3 and Shiga inhibitor -11.
CC1CN(C(=O)Nc2ccc3snnc3c2)c2ccccc21 (stereo not drawn) was read as Pf growth 96h 9%, Pf growth 48h 20%, SARS PLpro yeast -26%, AMA1 RON2 block -9%, Cycloheximide cs 27* and Shiga inhibitor 36*.
Screening COc1ccc(/C(N)=N/OC(=O)CC2CCCCC2)cc1OC returned Pf growth 96h inconclusive, Pf growth 48h inconclusive, SARS PLpro yeast -2%, AMA1 RON2 block 8%, Cycloheximide cs 50* and Shiga inhibitor 55*.
COc1ccc(C(=O)Nc2ccc3oc(-c4cccnc4)nc3c2)cc1OC was read as Pf growth 96h inconclusive, Pf growth 48h inconclusive, SARS PLpro yeast -1%, AMA1 RON2 block 0%, Cycloheximide cs 6 and Shiga inhibitor 3.
CC(=O)N/N=C\c1ccccc1OC/C=C/c1ccccc1 was read as Pf growth 96h inconclusive, Pf growth 48h 3%, SARS PLpro yeast 0%, AMA1 RON2 block 14%, Cycloheximide cs 22* and Shiga inhibitor 93.
`C/C(=N\NC(=O)C(O)c1ccccc1)c1ccc(Br)s1` (stereo not drawn) gave Pf growth 96h -3%, Pf growth 48h -12%, SARS PLpro yeast 1%, AMA1 RON2 block 21%, Cycloheximide cs 15 and Shiga inhibitor 3.
For CCSc1nnc(NC(=O)c2cnccn2)s1 the results were Pf growth 96h -12%, Pf growth 48h 14%, SARS PLpro yeast -1%, AMA1 RON2 block 93%, Cycloheximide cs -1 and Shiga inhibitor -3.
COc1cccc(CNC(=O)[C@@H]2CCCN2C(=O)[C@H]2CCCCN2C(=O)OC(C)(C)C)c1 was read as AMA1 RON2 block 10%.
CC(CNC(=O)C1CCCN(S(=O)(=O)N2CCOCC2)C1)c1ccccc1 (stereo not drawn) was read as Pf growth 96h inconclusive, Pf growth 48h inconclusive, AMA1 RON2 block 9%, Cycloheximide cs -2 and Shiga inhibitor -3.
`Cc1ccc(SCC(c2ccccc2)N2CCN(C)CCC2=O)cc1` (stereo not drawn) gave Cycloheximide cs 31* and Shiga inhibitor 52*.

Source: PubChem (National Center for Advancing Translational Sciences (NCATS))
